Source: PubChem (National Center for Advancing Translational Sciences (NCATS))
FLuc counter: inhibits or activates purified firefly luciferase, miR-21 counter-screen; 360,000 compounds, 6.9% hits; P08659; Potency, µM (series often up to 57.5 µM), without a hit: at the top dose activity change, negative = inhibition, usual class: inhibitors; AID 588342; purified FLuc, Km substrates, luminescence inhibition;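 note: plate controls were vehicle for no effect and reference inhibitor for full effect; nearly all actives have a fitted effect of over 55% in size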
Target sequence (P08659 whole entry, looked up): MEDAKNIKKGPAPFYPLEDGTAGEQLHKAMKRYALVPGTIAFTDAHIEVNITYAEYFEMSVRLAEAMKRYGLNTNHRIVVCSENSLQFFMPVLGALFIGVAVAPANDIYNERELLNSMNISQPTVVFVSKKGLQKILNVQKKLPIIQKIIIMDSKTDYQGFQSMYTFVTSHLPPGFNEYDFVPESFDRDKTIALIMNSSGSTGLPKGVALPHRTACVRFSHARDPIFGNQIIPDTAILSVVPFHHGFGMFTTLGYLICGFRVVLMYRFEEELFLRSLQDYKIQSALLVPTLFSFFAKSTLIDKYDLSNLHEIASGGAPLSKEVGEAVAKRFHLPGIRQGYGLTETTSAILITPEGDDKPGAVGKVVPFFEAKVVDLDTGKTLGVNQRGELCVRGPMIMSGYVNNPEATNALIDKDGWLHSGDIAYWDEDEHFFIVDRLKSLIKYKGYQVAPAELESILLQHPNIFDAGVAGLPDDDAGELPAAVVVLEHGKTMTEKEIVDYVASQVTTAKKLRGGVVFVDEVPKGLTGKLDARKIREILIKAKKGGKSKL
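Purified P. pyralis luciferase, 10 nM final, with Km-level 10 uM D-luciferin and 10 uM ATP in 50 mM Tris acetate pH 7.5, 10 mM Mg acetate, 0.01% Tween-20, 0.05% BSA; 6-point qHTS titration about 60 µM downward; luminescence read.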
Luc counter: blocks Kinase-Glo luciferase, a counter-screen artifact; Q27757; Kinase-Glo luciferase, ATP luminescence, 8 min; Potency, µM (highest dose often 38.3 µM), inactives show at the highest dose activity change, negative = inhibition, usual class: inhibitors; 200,000 compounds, 0.28% hits; note: % is set by controls: 0 for no effect and ±100 for the full control effect; nearly all actives have a fitted effect of over 60% in size
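Kinase-Glo luciferase light output from ATP and luciferin was measured with 10 uM ATP, within the enzyme's linear range. Buffer: 50 mM imidazole pH 7.2, 50 mM KCl, 7 mM MgCl2, 0.01% Tween 20, 0.05% BSA; luminescence read after 8 min at ambient temperature.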
ELG1 genotoxic: genotoxicity induction in ELG1-luciferase HEK293T cells; 330,000 compounds, 1.3% hits; HEK293T ELG1-luciferase reporter, luminescence, 16 h; Potency, µM (top dose mostly 46 µM), without a hit: at the highest dose activity change, positive = activation, actives largely listed as activators; note: % of control where 0% means no effect; nearly all actives have a fitted effect of over 60% in size
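16 hr compound incubation (37 °C, 5% CO2) of HEK293T cells carrying luciferase-tagged ELG1; luciferase then measured by ONE-Glo luminescence after 30 min at RT.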
SMN2 splice enh: increases expression of the SMN2 splice variant; HEK293 SMN2-luciferase splicing reporter, luminescence, 30-36 h; Potency, µM (titrated, usually from 46.1 µM), for the others: top-dose activity change, positive = activation, most hits filed as activators; 210,000 compounds, 2.8% hits; note: % of control where 0% means no effect; nearly all actives have a fitted effect of over 55% in size
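qHTS luciferase splicing reporter: luminescence rises when SMN2 exon 7 is included in transfected HEK293 cells. Compound exposure lasted 30-36 h at 37C, with 4.5 mM final sodium butyrate as control, followed by a ONE-Glo read.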
NPC1 promoter act: activates the NPC1 promoter | 320,000 compounds, 2.4% hits | Huh7 NPC1 promoter luciferase reporter, 24 h | AID 485313 | Potency, µM (series often up to 9.22 µM), inactives show at the top dose activation, most hits filed as activators; note: % of control where 0% means no effect; nearly all actives have a fitted effect of over 60% in size
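In 1536-well qHTS, Huh7 cells harboring an NPC1 promoter–luciferase construct received compound for 24 h; activation was quantified by luminescence following luciferase reagent addition.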
Rab9 promoter act: activates the Rab9 promoter. Huh7 Rab9 promoter-luciferase reporter, luminescence, 24 h. Potency, µM (doses to about 9.22 µM), inactives show top-dose activation, negative = inhibition, most hits filed as activators. 320,000 compounds, 2.8% hits. AID 485297; note: % of control where 0% means no effect; nearly all actives have a fitted effect of over 60% in size
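Rab9 promoter-driven luciferase in stably transfected Huh7 cells; 1500 cells/well rested 2 h, exposed to compound in DMSO for 24 h at 37 °C, 5% CO2. Luminescence read 10 min after adding luciferase reagent at ambient temperature.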
An asterisk follows results filed as active; ? = inconclusive; / = not tested or not shown; [ ] = another dose, or the depositor's remark. Compounds with a hit are over-represented: about 7.4% of the library has one in this group of screens. Calls come from the whole dose curve; as a rule, active = well fitted curve in the direction sought with a large enough effect; inconclusive = small, poorly fitted or top-dose-only effect, or another doubt; inactive = no such curve, though single readings can be large; an effect the other way counts as inactive or inconclusive. Potency is the fitted concentration of half-maximal effect.

SMILES	FLuc counter	Luc counter	ELG1 genotoxic	SMN2 splice enh	NPC1 promoter act	Rab9 promoter act
CCOC(=O)c1c(NC(=O)c2cc3ccccc3c(=O)o2)sc2c1CCC(C(C)(C)C)C2 (configuration not stated)	16.9µM*	/	/	-3.7%	/	/
O=C(Nc1ccncc1)Nc1ccncc1	0.3%	1.0%	6.8%	-2.2%	-7.8%	-13.1%
Oc1cccc(/C=N/Nc2ncnc3c2ncn3Cc2ccccc2)c1	13.5µM*	-0.3%	16.2%	3.4%	9.2%	17.0%
CCN(CC(=O)NC1CCS(=O)(=O)C1)S(=O)(=O)c1ccc(Cl)c(C(F)(F)F)c1 (configuration not stated)	9.7%	/	3.8%	/	-2.9%	-2.8%
COc1ccccc1C(=O)Nc1ccc(C(=O)Nc2ccccc2C(=O)O)cc1	-0.1%	/	-8.1%	/	1.5%	4.0%
O=CN1CCN(C(=O)c2ccc(-c3nc4ccccc4s3)s2)CC1	10.7µM*	-7.7%	?	/	1.78µM*	1.12µM*
CSc1ccc(CCNC(=O)c2ccc3c(c2)nc2n3CCC(C)C2)cc1 (configuration not stated)	-19.7%	/	/	/	/	/
Cc1ccc(C)c2nc3sc(C(=O)N4CCOCC4)c(N)c3cc12	?	-4.9%	?	/	14.8%	?
CC(=O)Nc1cccc(-c2cc(C)c3cc4c(cc3n2)OCO4)c1	8.49µM*	/	?	/	?	29.7%
O=C(C[n+]1ccccc1)c1ccc(-c2ccccc2)cc1	3.6%	/	-14.0%	/	-0.8%	-4.8%
CCOc1ccc(-c2cccc(NC(=O)c3ccco3)c2)nn1	21.3µM*	/	-3.4%	/	0.9%	-3.8%
CCOC(=O)N/N=C/c1c(C)nn(-c2cccc(C(F)(F)F)c2)c1Cl	-3.8%	4.1%	0.5%	-66.2%	-24.0%	-24.8%
CCOC(=O)c1sc(-c2ccc(Cl)cc2Cl)nc1O	16.9µM*	/	2.4%	/	-4.5%	-1.3%
O=Cc1cccc(OCc2cccc3ccccc23)c1	26.9µM*	/	?	/	2.82µM*	3.98µM*
COc1ccc2oc(C(=O)Nc3nc4ccccc4[nH]3)c(C)c2c1	0.426µM*	/	?	/	0.355µM*	0.316µM*
Cc1ccccc1CCNC(=O)c1ccc2c(c1)nc1n2CCCCC1	0.536µM*	/	/	/	/	/
Cc1ccc(C(=O)N2CCc3cc(CNC(=O)CSc4ccccc4)ccc32)cc1	23.9µM*	/	/	/	/	/
CCCN1CCC(=O)N([C@H](CSc2ccc(C)cc2)c2ccccc2)CC1	15.1µM*	/	11.0%	/	?	?
CCC1=C2CC[C@H]3C(=O)NC(=O)[C@H]3[C@H]2[C@@]2(C)C(=O)N(CC3CC3)C(=O)N2C1=O	/	-5.6%	/	1.0%	/	/
Cc1ccc(-n2c(=O)cc(N3CCN(c4ccccc4Cl)CC3)[nH]c2=O)cc1	-2.2%	/	/	/	/	/
O=C(Nc1nnc(-c2ccccc2F)s1)C1CCCO1 (configuration not stated)	15.1µM*	-5.0%	?	5.01µM*	3.55µM*	2.51µM*
Cc1ccc(CN2CCN(/N=C/c3ccc(O)c(O)c3)CC2)cc1	-10.3%	/	17.0%	/	-13.3%	-1.5%
COC(=O)Cc1csc(NC(=O)c2ccc3ncsc3c2)n1	23.9µM*	/	16.4%	/	21.5%	?
CCc1nc(Nc2cccc(O)c2)c2oc3ccccc3c2n1	19µM*	/	-10.0%	/	12.2%	1.5%
CCCn1c(SC(C)C(=O)NC2CCCC2)n[nH]c1=O (configuration not stated)	2.5%	/	2.3%	/	1.1%	3.9%
SMILES	FLuc counter	Luc counter	ELG1 genotoxic	SMN2 splice enh	NPC1 promoter act	Rab9 promoter act
c1ccc(-c2nc(NCCCn3ccnc3)c3ccccc3n2)cc1	-2.1%	-0.5%	-9.5%	8.9%	-5.3%	0.3%
Cc1ccc(C)c(OCC(=O)Nc2ccc3c(c2)OCO3)c1C	?	-0.8%	1.0%	?	-2.2%	0.1%
COc1cc(SC)ccc1C(=O)Nc1ccc(C)cc1C	2.69µM*	-7.4%	?	12.6µM*	2.51µM*	3.55µM*
CCc1c(C(=O)N/N=C/c2cccs2)nnn1-c1nonc1N	12µM*	/	4.3%	/	17.1%	14.9%
CCCN1CCN(CC2=C(C(=O)OCC)C(c3ccc(OC(C)C)cc3)NC(=O)N2)CC1 (configuration not stated)	-8.0%	/	/	-0.1%	/	/
CCOc1ccc(C2NC(=O)NC(C)=C2[N+](=O)[O-])cc1OC (configuration not stated)	-0.6%	/	6.6%	/	-9.3%	-2.4%
CCOC(=O)N/N=C/c1ccc(Oc2ccccc2)cc1	19µM*	-4.5%	15.5%	?	?	?
Cc1ccc(CCNC(=O)CCSCc2ccccc2F)cc1	-13.9%	/	/	/	/	/
CCc1ccccc1NS(=O)(=O)c1ccc2c(c1)OCC(C(=O)N1CCCC1)O2 (configuration not stated)	1.9%	/	/	/	/	/
CC(=O)c1csc(COc2ccc(Cl)cc2)n1	23.9µM*	/	?	/	0.891µM*	0.794µM*
COc1ccc(CSc2nnnn2-c2ccccc2)cc1	-0.6%	-2.9%	1.7%	-4.4%	-2.1%	-3.8%
CC(C)c1c(C(=O)N/N=C/c2ccsc2)nnn1-c1nonc1N	21.3µM*	/	3.9%	/	-7.5%	-0.7%
OC1C2COC(O2)[C@H](O)C1O (some centres not stated)	/	-0.9%	/	-4.0%	/	/
COc1ccc(C(=O)NC(C(=O)N2CCc3ccccc32)C(C)C)cc1 (configuration not stated)	1.4%	-0.6%	14.2%	/	2.0%	0.1%
O=C(Nc1ccc2c(c1)C(=O)NC2=O)c1ccc2ncsc2c1	?	2.9%	?	11.2µM*	?	?
Oc1c(CN2CCOCC2)cc(COCc2ccccc2)c2cccnc12	1.1%	3.2%	18.4µM*	-105.3%	-17.5%	-25.3%
COc1cccc(C(C(=O)NC(C)(C)C)N(C(=O)CCC(=O)Nc2cc(C)on2)c2ccc3c(c2)OCCO3)c1OC (configuration not stated)	3.8%	/	-1.6%	/	1.1%	8.7%
Cc1cccnc1NC(=O)Nc1ccccc1	10.7µM*	/	?	/	?	3.98µM*
O=C(CNC(=O)c1ccc2c(c1)OCCO2)N/N=C/c1ccc([N+](=O)[O-])cc1	-0.2%	/	?	/	-5.0%	1.7%
CSCC[C@@H](N)C(=O)O	/	/	/	9.3%	/	/
CC(=O)c1ccc(NC(=S)Nc2cccc(S(=O)(=O)Nc3c(C)n(C)n(-c4ccccc4)c3=O)c2)cc1	-15.9%	-0.1%	3.5%	1.1%	-4.2%	8.5%
COc1cccc(-c2cc(C(=O)Nc3nc4ccccc4s3)c3ccccc3n2)c1	16.9µM*	-4.4%	-4.3%	-37.2%	-2.8%	-4.4%
